# In the supplement of paper PMC10681739:
# Columns and labels:
# [1] = molecular target: T1, ETS1 (UniProt P14921); experiment: ETS1 binding intensity (PBM fluorescence), ETS1 alone (arbitrary fluorescence units); higher = stronger binding; settings: ETS1 concentration 1 nM; RUNX1 concentration 0 nM
# T1 sequence: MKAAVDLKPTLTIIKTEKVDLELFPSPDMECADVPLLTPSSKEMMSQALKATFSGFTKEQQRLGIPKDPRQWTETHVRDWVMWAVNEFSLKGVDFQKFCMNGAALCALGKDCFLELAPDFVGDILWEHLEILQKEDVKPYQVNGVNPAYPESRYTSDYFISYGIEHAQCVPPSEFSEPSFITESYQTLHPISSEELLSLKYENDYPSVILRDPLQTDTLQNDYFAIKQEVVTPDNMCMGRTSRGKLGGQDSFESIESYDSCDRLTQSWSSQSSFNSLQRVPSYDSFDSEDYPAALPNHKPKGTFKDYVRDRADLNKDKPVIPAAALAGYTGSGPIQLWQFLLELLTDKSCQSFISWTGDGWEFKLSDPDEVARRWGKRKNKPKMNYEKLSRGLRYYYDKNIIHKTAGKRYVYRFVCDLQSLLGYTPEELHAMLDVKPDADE
# [2] = molecular target: RUNX1 (UniProt Q01196); experiment: RUNX1 binding intensity (PBM fluorescence), RUNX1 alone (arbitrary fluorescence units); higher = stronger binding; settings: RUNX1 concentration 2 nM; ETS1 concentration 0 nM
# RUNX1, sequence (Q01196 whole entry): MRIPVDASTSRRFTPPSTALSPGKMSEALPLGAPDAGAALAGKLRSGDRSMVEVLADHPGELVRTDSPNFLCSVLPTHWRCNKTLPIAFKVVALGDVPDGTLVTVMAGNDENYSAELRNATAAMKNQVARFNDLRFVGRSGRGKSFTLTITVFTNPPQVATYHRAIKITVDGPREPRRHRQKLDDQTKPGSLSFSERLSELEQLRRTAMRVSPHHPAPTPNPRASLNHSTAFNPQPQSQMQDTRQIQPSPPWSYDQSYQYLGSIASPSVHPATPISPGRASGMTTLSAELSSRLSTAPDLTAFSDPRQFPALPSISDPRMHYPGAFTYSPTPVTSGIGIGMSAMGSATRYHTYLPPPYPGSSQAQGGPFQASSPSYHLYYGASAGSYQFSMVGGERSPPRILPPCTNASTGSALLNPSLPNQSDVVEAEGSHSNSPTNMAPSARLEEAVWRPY
# Method: (§1)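 Cooperative gcPBM on 36-bp genomic probes with neighbouring ETS1 and RUNX1 sites. Recombinant human RUNX1 (2 nM) was incubated alone or with ETS1 (25 nM) and detected with anti-RUNX1 antibody plus Alexa488 secondary. Values are medians over 4 replicate spots; the RUNX1+ETS1 data were normalised to the RUNX1-only data. The probes sit in constant array flanks that are not printed.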
# [3] = molecular target: RUNX1 (UniProt Q01196); experiment: RUNX1 binding intensity (PBM fluorescence) in presence of ETS1, normalised to RUNX1-only experiment (arbitrary fluorescence units); higher = stronger binding; settings: RUNX1 concentration 2 nM; ETS1 concentration 25 nM
# Method: as §1
# 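Wherever RUNX1 binding intensity (PBM fluorescence) in presence of ETS1, normalised to RUNX1-only experiment is given: Full-length recombinant human ETS1 or RUNX1 bound to double-stranded 36-bp genomic probes on microarrays, detected by protein-specific primary antibody and Alexa488 secondary, spot fluorescence as median of four replicate spots.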
# 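Wherever RUNX1 binding intensity (PBM fluorescence), RUNX1 alone is given: Full-length recombinant human RUNX1 bound to double-stranded 36-bp genomic probes on a high-density microarray, scored as Alexa488 fluorescence per spot via anti-RUNX1 antibody, median of four replicate spots.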
Sequence,ETS1 binding intensity [1],RUNX1 binding intensity [2],RUNX1 binding intensity [3]
ATCTTTTGATGAGGATGTGGTTTCCAGGCAGGTGCT,836,902,1620
GCTTCTGAGGAAGTGCGTTCTGTGGGTAGGTGGAGT,677,834,918
TGGAAGGCCGGAAAAGGTTTACCACCACACTCCGGT,1850,791,1320
GCCAGCGGGGCTTCCGGCCCCGCAGGCAGAAGTCGA,1460,646,1260
AGTAGAGGAGGAAGTTAAATGTGGTTTTCTGGGTGG,864,857,1130
CCACGGCTGGCTTCCTGTGTGGTTGGCACGCCTTAC,951,772,1620
CCAAAAACCCCAGGAGGATGTGGTGAGGAGGGAAGG,1110,831,1040
GGACAAAACATCATAGGAAGTGGGTTTTGGGGTGAG,1500,761,914
TGTATGAAAAAAACAGGAAACCACAGAGAACTGAGG,2210,1060,2060
CCGTACTTCCGCTTTACTCAGATTTTGGACCGCGGG,1810,1490,3640
CAGGAGCAGTGTAGAGGAAGTGGTTTCCATCACGGA,2630,862,1410
TGAGGGGCTCGCCGGGAAATGTGGTTTAGCGGCCCT,564,832,2000
TCCAGCTCCACAGGATGTGGTGAGTGAAGCAGCAAG,2590,694,2380
CACCTCCTCTCCGGATGCGGTTTGTTCTGCTTGTAG,2580,2210,6810
CTCATCAGTCATCCGGCTGGACCGCAGGAGCTCTCC,403,933,1570
